# PubChem BioAssay AID1159580 (chemical genetic matrix, 2015)
# About 2,000 (36%) of roughly 5,500 compounds were called active. Roughly 18% stayed inconclusive and do not appear here. The list shows a part of the results. A number with no mark means an inactive call. Cut-off read from the data, not from the text of the source: active = normalized growth mostly below about 0.91 (no sharp cut-off); inconclusive = no clear call, values can overlap the other calls; inactive = mostly above about 0.92.
# Experiment: chemical genetic growth profiling, strain panel (AID 1159580);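 note: tested at 20 µM; growth read once vehicle control cultures reached saturation at 30 °C; 1 = growth at the plate median or of vehicle wells; lower values mean less growth of the strain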
# Details: growth OD
compound,measurement,setting,value
O=C1C(Cl)=C(Cl)C(=O)C(Cl)=C1Cl,normalized growth,"S. cerevisiae deletion strains, locus YKL009W, strain mrt4, hits give low values",1.17 [resistant] (active)
same,normalized growth,"S. cerevisiae deletion strains, locus YKL068W, hits give low values",0.12 (active)
same,normalized growth,"S. cerevisiae deletion strains, locus YKL085W, strain MDH1 (second series), hits give low values",0.0519 (active)
same,normalized growth,"S. cerevisiae deletion strains, locus YKL085W, strain MDH1, hits give low values",0.0519 (active)
same,normalized growth,"S. cerevisiae deletion strains, locus YKL160W, strain elf1, hits give low values",0.901 (active)
same,normalized growth,"S. cerevisiae deletion strains, locus YKL190W, strain CNB1, hits give low values",0.629 (active)
same,normalized growth,"S. cerevisiae deletion strains, locus YKR001C, strain vps1, hits give low values",0.094 (active)
same,normalized growth,"S. cerevisiae deletion strains, locus YKR026C, strain gcn3, hits give low values",0.987
same,normalized growth,"S. cerevisiae deletion strains, locus YKR091W, strain srl3, hits give low values",0.99
same,normalized growth,"S. cerevisiae deletion strains, locus YLL001W, strain dnm1, hits give low values",0.958
same,normalized growth,"S. cerevisiae deletion strains, locus YLL026W, hits give low values",0.98
same,normalized growth,"S. cerevisiae deletion strains, locus YLL041C, strain sdh2, hits give low values",0.988
same,normalized growth,"S. cerevisiae deletion strains, locus YLR027C, strain aat2, hits give low values",0.899 (active)
same,normalized growth,"S. cerevisiae deletion strains, locus YLR039C, strain RIC1, hits give low values",0.275 (active)
same,normalized growth,"S. cerevisiae deletion strains, locus YLR058C, strain SHM2, hits give low values",0.966
same,normalized growth,"S. cerevisiae deletion strains, locus YLR102C, strain apc9, hits give low values",0.254 (active)
same,normalized growth,"S. cerevisiae deletion strains, locus YLR113W, strain HOG1, hits give low values",0.145 (active)
same,normalized growth,"S. cerevisiae deletion strains, locus YLR221C, strain rsa3, hits give low values",0.855 (active)
same,normalized growth,"S. cerevisiae deletion strains, locus YLR258W, strain gsy2, hits give low values",0.978
same,normalized growth,"S. cerevisiae deletion strains, locus YLR262C, strain YPT6 (second series), hits give low values",0.703 (active)
same,normalized growth,"S. cerevisiae deletion strains, locus YLR262C, strain YPT6, hits give low values",0.168 (active)
same,normalized growth,"S. cerevisiae deletion strains, locus YLR268W, strain sec22, hits give low values",0.256 (active)
same,normalized growth,"S. cerevisiae deletion strains, locus YLR320W, strain mms22, hits give low values",0.92
same,normalized growth,"S. cerevisiae deletion strains, locus YLR330W, strain CHS5, hits give low values",0.129 (active)
same,normalized growth,"S. cerevisiae deletion strains, locus YLR342W, strain FKS1 (second series), hits give low values",0.243 (active)
same,normalized growth,"S. cerevisiae deletion strains, locus YLR342W, strain FKS1, hits give low values",0.935
same,normalized growth,"S. cerevisiae deletion strains, locus YLR357W, strain rsc2, hits give low values",0.86
same,normalized growth,"S. cerevisiae deletion strains, locus YLR370C, strain arc18, hits give low values",0.919
same,normalized growth,"S. cerevisiae deletion strains, locus YLR371W, strain rom2, hits give low values",0.151 (active)
same,normalized growth,"S. cerevisiae deletion strains, locus YLR384C, strain iki3, hits give low values",0.966
same,normalized growth,"S. cerevisiae deletion strains, locus YLR418C, strain cdc73, hits give low values",0.292 (active)
same,normalized growth,"S. cerevisiae deletion strains, locus YML016C, strain PPZ1, hits give low values",0.776 (active)
same,normalized growth,"S. cerevisiae deletion strains, locus YML032C, strain rad52, hits give low values",0.912
same,normalized growth,"S. cerevisiae deletion strains, locus YML120C, strain ndi1, hits give low values",0.9 (active)
same,normalized growth,"S. cerevisiae deletion strains, locus YML124C, strain tub3, hits give low values",0.708 (active)
same,normalized growth,"S. cerevisiae deletion strains, locus YMR058W, strain fet3, hits give low values",0.909
same,normalized growth,"S. cerevisiae deletion strains, locus YMR078C, strain ctf18, hits give low values",0.551 (active)
same,normalized growth,"S. cerevisiae deletion strains, locus YMR125W, strain sto1, hits give low values",0.792 (active)
same,normalized growth,"S. cerevisiae deletion strains, locus YMR129W, hits give low values",0.957
same,normalized growth,"S. cerevisiae deletion strains, locus YMR205C, strain PFK2, hits give low values",0.932
same,normalized growth,"S. cerevisiae deletion strains, locus YMR223W, strain ubp8, hits give low values",0.182 (active)
same,normalized growth,"S. cerevisiae deletion strains, locus YMR231W, strain pep5, hits give low values",0.971
same,normalized growth,"S. cerevisiae deletion strains, locus YMR263W, strain SAP30, hits give low values",0.794 (active)
same,normalized growth,"S. cerevisiae deletion strains, locus YMR307W, strain GAS1, hits give low values",0.112 (active)
same,normalized growth,"S. cerevisiae deletion strains, locus YNL067W, strain RPL9B, hits give low values",0.63 (active)
same,normalized growth,"S. cerevisiae deletion strains, locus YNL071W, strain lat1, hits give low values",0.824 (active)
same,normalized growth,"S. cerevisiae deletion strains, locus YNL128W, strain TEP1, hits give low values",0.341 (active)
same,normalized growth,"S. cerevisiae deletion strains, locus YNL153C, strain GIM3, hits give low values",0.814 (active)
same,normalized growth,"S. cerevisiae deletion strains, locus YNL183C, strain NPR1, hits give low values",0.0843 (active)
same,normalized growth,"S. cerevisiae deletion strains, locus YNL209W, strain ssb2, hits give low values",0.888 (active)
same,normalized growth,"S. cerevisiae deletion strains, locus YNL233W, strain BNI4, hits give low values",0.17 (active)
same,normalized growth,"S. cerevisiae deletion strains, locus YNL248C, strain rpa49, hits give low values",0.884 (active)
same,normalized growth,"S. cerevisiae deletion strains, locus YNL250W, strain rad50, hits give low values",0.0728 (active)
same,normalized growth,"S. cerevisiae deletion strains, locus YNL271C, strain bni1, hits give low values",0.0654 (active)
same,normalized growth,"S. cerevisiae deletion strains, locus YNL298W, strain CLA4, hits give low values",0.0642 (active)
same,normalized growth,"S. cerevisiae deletion strains, locus YNL307C, strain MCK1, hits give low values",0.206 (active)
same,normalized growth,"S. cerevisiae deletion strains, locus YNL322C, strain KRE1 (second series), hits give low values",0.924
same,normalized growth,"S. cerevisiae deletion strains, locus YNL322C, strain KRE1, hits give low values",0.849 (active)
same,normalized growth,"S. cerevisiae deletion strains, locus YNR049C, strain mso1, hits give low values",0.989
same,normalized growth,"S. cerevisiae deletion strains, locus YNR052C, strain pop2, hits give low values",0.911 (active)
same,normalized growth,"S. cerevisiae deletion strains, locus YOL006C, strain TOP1, hits give low values",0.357 (active)
same,normalized growth,"S. cerevisiae deletion strains, locus YOL012C, strain htz1",0.457
same,normalized growth,"S. cerevisiae deletion strains, locus YOL147C, strain pex11, hits give low values",0.986
same,normalized growth,"S. cerevisiae deletion strains, locus YOR001W, strain rrp6, hits give low values",0.915
same,normalized growth,"S. cerevisiae deletion strains, locus YOR061W, strain CKA2, hits give low values",0.617 (active)
same,normalized growth,"S. cerevisiae deletion strains, locus YOR069W, strain VPS5, hits give low values",0.577 (active)
same,normalized growth,"S. cerevisiae deletion strains, locus YOR070C, strain gyp1, hits give low values",0.917 (active)
same,normalized growth,"S. cerevisiae deletion strains, locus YOR080W, strain dia2, hits give low values",0.98
same,normalized growth,"S. cerevisiae deletion strains, locus YOR083W, strain WHI5, hits give low values",0.871 (active)
same,normalized growth,"S. cerevisiae deletion strains, locus YOR106W, strain vam3, hits give low values",0.856 (active)
same,normalized growth,"S. cerevisiae deletion strains, locus YOR136W, strain idh2, hits give low values",0.307 (active)
same,normalized growth,"S. cerevisiae deletion strains, locus YOR144C, strain elg1, hits give low values",0.985
same,normalized growth,"S. cerevisiae deletion strains, locus YOR184W, strain ser1, hits give low values",0.195 (active)
same,normalized growth,"S. cerevisiae deletion strains, locus YOR231W, strain MKK1, hits give low values",0.124 (active)
same,normalized growth,"S. cerevisiae deletion strains, locus YOR265W, strain rbl2, hits give low values",0.959
same,normalized growth,"S. cerevisiae deletion strains, locus YOR270C, strain vph1, hits give low values",0.977
same,normalized growth,"S. cerevisiae deletion strains, locus YOR290C, strain snf2, hits give low values",0.941
same,normalized growth,"S. cerevisiae deletion strains, locus YOR316C, strain cot1, hits give low values",0.677 (active)
same,normalized growth,"S. cerevisiae deletion strains, locus YPL051W, strain arl3, hits give low values",0.841 (active)
same,normalized growth,"S. cerevisiae deletion strains, locus YPL055C, strain LGE1, hits give low values",0.408 (active)
same,normalized growth,"S. cerevisiae deletion strains, locus YPL078C, strain atp4, hits give low values",0.964
same,normalized growth,"S. cerevisiae deletion strains, locus YPL106C, strain sse1, hits give low values",0.838 (active)
same,normalized growth,"S. cerevisiae deletion strains, locus YPL240C, strain hsp82, hits give low values",0.979
same,normalized growth,"S. cerevisiae deletion strains, locus YPL241C, strain CIN2, hits give low values",0.995
same,normalized growth,"S. cerevisiae deletion strains, locus YPL256C, strain CLN2, hits give low values",0.132 (active)
same,normalized growth,"S. cerevisiae deletion strains, locus YPR119W, strain clb2, hits give low values",0.444 (active)
same,normalized growth,"S. cerevisiae deletion strains, locus YPR141C, strain kar3, hits give low values",0.11 (active)
same,normalized growth,"S. cerevisiae deletion strains, locus YPR163C, strain tif3, hits give low values",0.321 (active)
same,normalized growth,"S. cerevisiae deletion strains, locus YPR167C, strain met16, hits give low values",0.176 (active)
same,normalized growth,"S. cerevisiae deletion strains, strain wtn01, hits give low values",0.32 (active)
same,normalized growth,"S. cerevisiae strains, strain wild type, hits give low values",0.423 (active)
